Laboratory results taken from the supplement of paper PMC10849652.
Targets with a hit are over-represented here; the source holds about 8,800 in all. About 0.5% of all pairs of compound and target were hits.

compound: C1=CC=C(C=C1)[C@H](COC2=CC3=C(C=C2)NC(=O)N3)NC(=O)C4=CC=CN(C4=O)CC5=CC(=C(C=C5)F)F; assay: log2 fold change, soluble protein after heating vs DMSO (PISA); higher = thermal stabilisation; K562 lysate, 10 uM; active = over 0.2 and 3.5 SD of the protein, either way, in both replicates (recomputed)
In short: (§1)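 Following dounce homogenisation of K562 pellets in PBS pH 7.4 with 1 mM MgCl2, crude extract at 1 mg/mL protein was incubated for 30 min with 10 μM compound. Aliquots were then heated for 3 min over 48°C-58°C and pooled, NP-40 was added to 0.5% at 4°C, and soluble protein was recovered as the supernatant at 21,000xg for 90 min. Channel-sum-equalised TMTpro 16plex LC-MS/MS quantified this protein. Each value, from duplicates, is a log-two fold change in thermal stability relative to solvent controls.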

Sequence of UniProt Q1KMD3 (Q1KMD3 whole entry, looked up): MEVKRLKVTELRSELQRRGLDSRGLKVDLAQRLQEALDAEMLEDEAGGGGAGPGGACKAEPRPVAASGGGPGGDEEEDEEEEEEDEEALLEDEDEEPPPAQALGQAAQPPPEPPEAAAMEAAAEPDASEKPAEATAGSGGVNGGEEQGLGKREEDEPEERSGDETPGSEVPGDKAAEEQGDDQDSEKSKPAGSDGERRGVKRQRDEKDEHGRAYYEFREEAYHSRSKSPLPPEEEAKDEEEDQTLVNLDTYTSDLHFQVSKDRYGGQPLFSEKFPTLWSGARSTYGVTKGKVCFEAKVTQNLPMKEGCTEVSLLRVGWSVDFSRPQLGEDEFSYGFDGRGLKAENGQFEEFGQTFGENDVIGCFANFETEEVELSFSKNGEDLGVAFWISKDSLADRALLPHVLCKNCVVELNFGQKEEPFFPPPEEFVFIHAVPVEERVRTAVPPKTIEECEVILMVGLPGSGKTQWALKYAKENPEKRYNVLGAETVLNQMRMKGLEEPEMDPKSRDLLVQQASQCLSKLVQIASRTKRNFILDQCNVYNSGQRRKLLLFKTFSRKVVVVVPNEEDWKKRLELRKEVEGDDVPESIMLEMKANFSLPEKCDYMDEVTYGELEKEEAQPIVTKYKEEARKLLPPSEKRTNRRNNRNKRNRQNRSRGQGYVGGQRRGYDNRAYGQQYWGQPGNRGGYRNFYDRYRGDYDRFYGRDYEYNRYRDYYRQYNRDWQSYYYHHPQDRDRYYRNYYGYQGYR
Sequence of UniProt P26583 (P26583 whole entry, looked up): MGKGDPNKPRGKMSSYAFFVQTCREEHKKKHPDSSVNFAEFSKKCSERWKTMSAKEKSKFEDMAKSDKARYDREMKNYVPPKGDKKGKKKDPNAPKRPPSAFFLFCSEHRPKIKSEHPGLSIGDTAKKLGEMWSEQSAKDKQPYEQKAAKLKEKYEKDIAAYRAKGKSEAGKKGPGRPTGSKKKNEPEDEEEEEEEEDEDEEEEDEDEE
Sequence of UniProt Q9P2X3 (Q9P2X3 whole entry, looked up): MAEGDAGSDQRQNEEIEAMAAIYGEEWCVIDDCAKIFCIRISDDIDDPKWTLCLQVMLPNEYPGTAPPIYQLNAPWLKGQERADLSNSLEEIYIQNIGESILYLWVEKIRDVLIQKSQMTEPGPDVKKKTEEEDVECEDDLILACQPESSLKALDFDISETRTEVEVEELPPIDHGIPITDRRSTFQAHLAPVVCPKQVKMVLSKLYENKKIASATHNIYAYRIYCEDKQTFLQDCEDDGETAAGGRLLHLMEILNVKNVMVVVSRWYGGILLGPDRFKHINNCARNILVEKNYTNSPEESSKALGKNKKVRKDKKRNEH
Sequence of UniProt O94927 (O94927 whole entry, looked up): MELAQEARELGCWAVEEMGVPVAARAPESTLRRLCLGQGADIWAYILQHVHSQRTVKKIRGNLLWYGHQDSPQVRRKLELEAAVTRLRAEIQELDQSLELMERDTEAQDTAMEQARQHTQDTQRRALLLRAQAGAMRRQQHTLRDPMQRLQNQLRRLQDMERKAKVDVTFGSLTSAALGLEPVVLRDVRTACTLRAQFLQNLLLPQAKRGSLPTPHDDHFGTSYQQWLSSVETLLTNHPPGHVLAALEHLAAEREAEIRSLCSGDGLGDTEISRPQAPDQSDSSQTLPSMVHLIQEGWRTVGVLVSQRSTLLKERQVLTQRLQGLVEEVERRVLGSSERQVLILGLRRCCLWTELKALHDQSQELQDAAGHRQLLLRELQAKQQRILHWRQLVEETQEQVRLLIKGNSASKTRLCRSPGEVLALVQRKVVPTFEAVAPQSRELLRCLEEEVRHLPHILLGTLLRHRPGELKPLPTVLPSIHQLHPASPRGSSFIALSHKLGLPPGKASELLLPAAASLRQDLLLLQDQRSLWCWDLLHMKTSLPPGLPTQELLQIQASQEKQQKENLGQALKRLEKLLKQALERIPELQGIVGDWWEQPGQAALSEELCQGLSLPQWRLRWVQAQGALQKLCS
Sequence of UniProt Q96AB3 (Q96AB3 whole entry, looked up): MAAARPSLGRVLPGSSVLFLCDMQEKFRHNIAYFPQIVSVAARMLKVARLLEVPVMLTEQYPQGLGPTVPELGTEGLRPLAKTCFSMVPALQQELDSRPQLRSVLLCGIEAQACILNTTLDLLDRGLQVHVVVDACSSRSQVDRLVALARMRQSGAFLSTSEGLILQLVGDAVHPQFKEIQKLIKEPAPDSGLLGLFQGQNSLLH
Sequence of UniProt Q13478 (Q13478 whole entry, looked up): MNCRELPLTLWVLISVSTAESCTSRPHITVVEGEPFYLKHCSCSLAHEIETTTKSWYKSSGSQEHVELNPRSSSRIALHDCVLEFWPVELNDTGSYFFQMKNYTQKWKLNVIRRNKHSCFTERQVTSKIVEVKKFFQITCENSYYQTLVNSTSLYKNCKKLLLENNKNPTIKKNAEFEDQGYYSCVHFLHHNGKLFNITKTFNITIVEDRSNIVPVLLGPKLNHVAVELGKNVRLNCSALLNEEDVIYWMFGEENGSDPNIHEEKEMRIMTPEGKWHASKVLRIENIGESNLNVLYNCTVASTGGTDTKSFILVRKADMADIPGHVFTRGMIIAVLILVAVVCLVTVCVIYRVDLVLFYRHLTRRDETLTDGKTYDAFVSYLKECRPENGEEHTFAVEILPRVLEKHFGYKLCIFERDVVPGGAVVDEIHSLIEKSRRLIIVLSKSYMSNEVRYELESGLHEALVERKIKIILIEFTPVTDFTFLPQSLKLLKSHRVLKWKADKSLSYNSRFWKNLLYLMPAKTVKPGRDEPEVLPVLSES
Sequence of UniProt Q14527 (Q14527 whole entry, looked up): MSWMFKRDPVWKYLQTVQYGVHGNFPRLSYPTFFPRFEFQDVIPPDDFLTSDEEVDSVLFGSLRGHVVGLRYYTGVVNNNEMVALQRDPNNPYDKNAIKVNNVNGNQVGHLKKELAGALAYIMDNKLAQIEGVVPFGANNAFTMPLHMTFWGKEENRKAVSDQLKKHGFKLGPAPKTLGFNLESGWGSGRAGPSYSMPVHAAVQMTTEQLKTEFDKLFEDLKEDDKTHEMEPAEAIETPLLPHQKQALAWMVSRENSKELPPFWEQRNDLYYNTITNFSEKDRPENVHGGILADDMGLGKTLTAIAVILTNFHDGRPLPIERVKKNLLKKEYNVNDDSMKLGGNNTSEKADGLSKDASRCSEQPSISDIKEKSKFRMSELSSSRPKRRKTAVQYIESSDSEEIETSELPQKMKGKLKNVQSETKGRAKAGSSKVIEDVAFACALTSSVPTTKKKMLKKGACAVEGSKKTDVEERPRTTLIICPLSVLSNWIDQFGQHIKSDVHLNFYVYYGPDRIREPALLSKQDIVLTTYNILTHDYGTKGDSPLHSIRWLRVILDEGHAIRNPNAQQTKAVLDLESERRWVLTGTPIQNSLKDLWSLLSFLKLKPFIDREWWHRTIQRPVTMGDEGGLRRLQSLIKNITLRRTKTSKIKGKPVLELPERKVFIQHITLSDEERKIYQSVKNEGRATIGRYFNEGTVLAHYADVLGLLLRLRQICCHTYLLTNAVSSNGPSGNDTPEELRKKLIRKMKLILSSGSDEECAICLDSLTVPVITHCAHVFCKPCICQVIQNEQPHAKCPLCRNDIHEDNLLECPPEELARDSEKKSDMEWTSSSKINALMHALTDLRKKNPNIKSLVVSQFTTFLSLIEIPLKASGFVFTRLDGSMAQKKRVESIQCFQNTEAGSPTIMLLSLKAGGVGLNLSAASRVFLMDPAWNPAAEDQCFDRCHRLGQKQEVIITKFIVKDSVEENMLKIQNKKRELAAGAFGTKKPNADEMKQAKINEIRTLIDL
Sequence of UniProt Q9BUJ2 (Q9BUJ2 whole entry, looked up): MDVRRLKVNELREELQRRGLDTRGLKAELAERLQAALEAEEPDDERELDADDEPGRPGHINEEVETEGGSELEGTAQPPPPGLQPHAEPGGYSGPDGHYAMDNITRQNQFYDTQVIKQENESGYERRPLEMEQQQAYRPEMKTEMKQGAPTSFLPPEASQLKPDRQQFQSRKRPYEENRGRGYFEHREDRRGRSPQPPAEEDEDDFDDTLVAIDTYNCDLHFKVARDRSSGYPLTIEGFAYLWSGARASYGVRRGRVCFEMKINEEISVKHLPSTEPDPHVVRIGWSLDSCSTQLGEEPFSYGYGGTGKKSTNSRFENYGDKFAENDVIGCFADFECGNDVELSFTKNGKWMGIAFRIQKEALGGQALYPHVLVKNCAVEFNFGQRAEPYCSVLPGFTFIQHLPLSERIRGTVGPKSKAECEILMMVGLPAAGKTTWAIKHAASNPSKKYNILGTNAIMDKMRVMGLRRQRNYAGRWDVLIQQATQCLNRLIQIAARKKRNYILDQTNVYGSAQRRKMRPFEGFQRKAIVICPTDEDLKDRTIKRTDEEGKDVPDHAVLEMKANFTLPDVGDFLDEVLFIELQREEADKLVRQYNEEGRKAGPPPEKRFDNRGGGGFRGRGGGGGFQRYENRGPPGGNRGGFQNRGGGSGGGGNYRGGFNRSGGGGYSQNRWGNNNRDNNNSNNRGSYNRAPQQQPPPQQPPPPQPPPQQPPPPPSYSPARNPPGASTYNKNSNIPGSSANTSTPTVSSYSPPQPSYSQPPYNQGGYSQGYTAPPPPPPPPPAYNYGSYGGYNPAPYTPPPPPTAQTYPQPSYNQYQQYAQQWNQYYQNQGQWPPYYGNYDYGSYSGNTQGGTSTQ
Sequence of UniProt Q01628 (Q01628 whole entry, looked up): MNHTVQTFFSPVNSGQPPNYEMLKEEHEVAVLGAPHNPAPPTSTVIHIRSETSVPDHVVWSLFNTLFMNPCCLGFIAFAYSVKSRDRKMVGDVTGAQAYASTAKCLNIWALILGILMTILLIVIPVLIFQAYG
Sequence of UniProt Q9H4A5 (Q9H4A5 whole entry, looked up): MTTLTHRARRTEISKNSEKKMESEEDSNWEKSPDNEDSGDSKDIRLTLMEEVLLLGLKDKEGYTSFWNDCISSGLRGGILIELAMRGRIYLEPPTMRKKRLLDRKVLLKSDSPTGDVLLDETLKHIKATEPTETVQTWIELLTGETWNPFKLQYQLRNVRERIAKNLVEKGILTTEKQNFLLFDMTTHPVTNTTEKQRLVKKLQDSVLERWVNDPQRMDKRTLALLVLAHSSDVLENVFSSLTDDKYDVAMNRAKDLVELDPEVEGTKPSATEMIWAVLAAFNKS

| Target | log2 fold change |
| --- | --- |
| KBTBD2 (UniProt Q8IY47) | 0.016 (inactive) |
| HNRNPUL1 (UniProt Q9BUJ2) | 0.043 (inactive) |
| KDM1A (UniProt O60341) | 0.007 (inactive) |
| GOLGA6B (UniProt A6NDN3) | -0.041 (inactive) |
| GOLPH3L (UniProt Q9H4A5) | -0.046 (inactive) |
| GTPBP2 (UniProt Q9BX10) | 0.019 (inactive) |
| ISOC2 (UniProt Q96AB3) | -0.014 (inactive) |
| HNRNPL, A0A3B3ITJ4 | -0.063 (inactive) |
| HAUS8 (UniProt Q9BT25) | 0.016 (inactive) |
| HAUS6 (UniProt Q7Z4H7) | 0 (inactive) |
| HMGN5 (UniProt Q5JSK9) | -0.067 (inactive) |
| HADHB (UniProt P55084) | 0.053 (inactive) |
| INTS5 (UniProt Q6P9B9) | -0.086 (inactive) |
| IARS2 (UniProt Q9NSE4) | 0.004 (inactive) |
| HDHD5 (UniProt Q9BXW7) | 0 (inactive) |
| HNRNPDL (UniProt O14979) | 0.033 (inactive) |
| HMBOX1 isoform 5 (UniProt Q6NT76) | 0.016 (inactive) |
| GNE isoform 2 (UniProt Q9Y223) | -0.072 (inactive) |

| Target | log2 fold change |
| --- | --- |
| HERC2 (UniProt O95714) | 0.005 (inactive) |
| IFITM3 (UniProt Q01628) | -0.011 (inactive) |
| HNRNPM (UniProt M0QZM1) | -0.093 (inactive) |
| HELQ (UniProt Q8TDG4) | 0.033 (inactive) |
| HDLBP, A0A024R4E5 | -0.024 (inactive) |
| IGF2BP3 (UniProt O00425) | -0.02 (inactive) |
| HAUS5 (UniProt O94927) | 0.043 (inactive) |
| GIT1 (UniProt Q9Y2X7) | 0.013 (inactive) |
| HSPB1 (UniProt P04792) | -0.091 (inactive) |
| IL18R1 (UniProt Q13478) | -0.612 (active) |
| HNRNPUL2 (UniProt Q1KMD3) | 0.011 (inactive) |
| HSPA8 (UniProt P11142) | 0.002 (inactive) |
| GTF2I (UniProt P78347) | -0.026 (inactive) |
| HMGB2 (UniProt P26583) | 0.022 (inactive) |
| IMPACT (UniProt Q9P2X3) | 0.093 (inactive) |
| HLTF (UniProt Q14527) | -0.053 (inactive) |
| IARS (UniProt P41252) | -0.027 (inactive) |

compound: CC1=C(SC2=C1C(=N[C@H](C3=NN=C(N32)C)CC(=O)N)C4=CC=C(C=C4)Cl)C; assay: as above
In short: as §1

| Target | log2 fold change |
| --- | --- |
| KBTBD2 (UniProt Q8IY47) | -0.005 (inactive) |
| HNRNPUL1 (UniProt Q9BUJ2) | -0.022 (inactive) |
| KDM1A (UniProt O60341) | -0.004 (inactive) |
| GOLGA6B (UniProt A6NDN3) | 0.006 (inactive) |
| GOLPH3L (UniProt Q9H4A5) | 0.005 (inactive) |
| GTPBP2 (UniProt Q9BX10) | 0.021 (inactive) |
| ISOC2 (UniProt Q96AB3) | 0.035 (inactive) |
| HNRNPL, A0A3B3ITJ4 | -0.011 (inactive) |
| HAUS8 (UniProt Q9BT25) | -0.029 (inactive) |
| HAUS6 (UniProt Q7Z4H7) | -0.012 (inactive) |
| HMGN5 (UniProt Q5JSK9) | 0.015 (inactive) |
| HADHB (UniProt P55084) | 0.021 (inactive) |
| INTS5 (UniProt Q6P9B9) | -0.034 (inactive) |
| IARS2 (UniProt Q9NSE4) | 0.013 (inactive) |
| HDHD5 (UniProt Q9BXW7) | 0.071 (inactive) |
| HNRNPDL (UniProt O14979) | 0.002 (inactive) |
| HMBOX1 isoform 5 (UniProt Q6NT76) | -0.008 (inactive) |
| GNE isoform 2 (UniProt Q9Y223) | 0.006 (inactive) |

| Target | log2 fold change |
| --- | --- |
| HERC2 (UniProt O95714) | -0.07 (inactive) |
| IFITM3 (UniProt Q01628) | -0.078 (inactive) |
| HNRNPM (UniProt M0QZM1) | -0.092 (inactive) |
| HELQ (UniProt Q8TDG4) | 0.028 (inactive) |
| HDLBP, A0A024R4E5 | -0.013 (inactive) |
| IGF2BP3 (UniProt O00425) | 0.005 (inactive) |
| HAUS5 (UniProt O94927) | 0.02 (inactive) |
| GIT1 (UniProt Q9Y2X7) | -0.008 (inactive) |
| HSPB1 (UniProt P04792) | 0.002 (inactive) |
| IL18R1 (UniProt Q13478) | -0.103 (inactive) |
| HNRNPUL2 (UniProt Q1KMD3) | 0.016 (inactive) |
| HSPA8 (UniProt P11142) | -0.014 (inactive) |
| GTF2I (UniProt P78347) | 0 (inactive) |
| HMGB2 (UniProt P26583) | -0.069 (inactive) |
| IMPACT (UniProt Q9P2X3) | -0.07 (inactive) |
| HLTF (UniProt Q14527) | -0.006 (inactive) |
| IARS (UniProt P41252) | 0.026 (inactive) |

compound: CC1=C2C(=CC=C1)N=C(N(C2=O)C3=CC=CC=C3C)CN4C=NC5=C(N=CN=C54)N; assay: as above
In short: as §1

| Target | log2 fold change |
| --- | --- |
| KBTBD2 (UniProt Q8IY47) | 0.025 (inactive) |
| HNRNPUL1 (UniProt Q9BUJ2) | -0.028 (inactive) |
| KDM1A (UniProt O60341) | 0.018 (inactive) |
| GOLGA6B (UniProt A6NDN3) | 0.009 (inactive) |
| GOLPH3L (UniProt Q9H4A5) | 0.022 (inactive) |
| GTPBP2 (UniProt Q9BX10) | 0.025 (inactive) |
| ISOC2 (UniProt Q96AB3) | 0.085 (inactive) |
| HAUS8 (UniProt Q9BT25) | 0 (inactive) |
| HAUS6 (UniProt Q7Z4H7) | 0.021 (inactive) |
| HADHB (UniProt P55084) | 0.105 (inactive) |
| INTS5 (UniProt Q6P9B9) | -0.019 (inactive) |
| IARS2 (UniProt Q9NSE4) | -0.006 (inactive) |
| HDHD5 (UniProt Q9BXW7) | 0.032 (inactive) |
| HNRNPDL (UniProt O14979) | 0 (inactive) |
| HMBOX1 isoform 5 (UniProt Q6NT76) | 0.055 (inactive) |
| GNE isoform 2 (UniProt Q9Y223) | 0.023 (inactive) |
| HERC2 (UniProt O95714) | -0.011 (inactive) |

| Target | log2 fold change |
| --- | --- |
| IFITM3 (UniProt Q01628) | -0.118 (inactive) |
| HNRNPM (UniProt M0QZM1) | -0.01 (inactive) |
| HELQ (UniProt Q8TDG4) | 0.005 (inactive) |
| HDLBP, A0A024R4E5 | 0.017 (inactive) |
| IGF2BP3 (UniProt O00425) | 0.009 (inactive) |
| HAUS5 (UniProt O94927) | 0.003 (inactive) |
| GIT1 (UniProt Q9Y2X7) | 0.009 (inactive) |
| HSPB1 (UniProt P04792) | 0.002 (inactive) |
| IL18R1 (UniProt Q13478) | 0.119 (inactive) |
| HNRNPUL2 (UniProt Q1KMD3) | 0.015 (inactive) |
| HSPA8 (UniProt P11142) | -0.004 (inactive) |
| GTF2I (UniProt P78347) | 0.009 (inactive) |
| HMGB2 (UniProt P26583) | -0.03 (inactive) |
| IMPACT (UniProt Q9P2X3) | -0.18 (inactive) |
| HLTF (UniProt Q14527) | -0.065 (inactive) |
| IARS (UniProt P41252) | 0.025 (inactive) |
